# Key:
# Test in all cases: DAPPL (digital affinity profiling via proximity ligation, sequencing); 10 mM Tris-HCl pH 7.5, 50 mM NaCl, 1 mM DTT, 4% glycerol, room temperature, 30 min; GST-TFs on glutathione beads, 16-mer random dsDNA library, 0.1% formaldehyde crosslink after washing; high values mean tight binding
# FEV = target: T1, FEV (Homo sapiens, UniProt Q99581 1-238); conditions: protein: recombinant; tags: N-terminal GST; dsDNA, one strand shown
# T1 sequence: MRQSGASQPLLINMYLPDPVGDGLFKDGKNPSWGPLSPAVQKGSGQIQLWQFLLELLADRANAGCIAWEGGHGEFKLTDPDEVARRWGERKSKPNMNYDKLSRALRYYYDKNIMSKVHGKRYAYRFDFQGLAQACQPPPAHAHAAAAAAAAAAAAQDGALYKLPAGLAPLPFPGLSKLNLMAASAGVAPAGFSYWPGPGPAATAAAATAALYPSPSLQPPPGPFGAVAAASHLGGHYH
# Outline: (§1)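 Binding signal is given per hexamer as its read frequency for a factor divided by its frequency in the tag-only sample. GST-fused human transcription factors were expressed in yeast, captured on glutathione beads, barcoded with DNA and pooled with that sample, then incubated with 200 nmole of a 16-mer random double-stranded DNA library in Tris/NaCl/DTT/glycerol buffer for 30 min at room temperature. The pools were then washed, crosslinked, proximity-ligated, amplified by PCR and sequenced on an Illumina NextSeq500.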
# ETV5 = ETV5 (Homo sapiens, UniProt P41161 1-510); conditions: protein: recombinant; tags: N-terminal GST; dsDNA, one strand shown
# Outline: as §1
# HSF1 = HSF1 (Homo sapiens, UniProt Q00613 1-529); conditions: protein: recombinant; tags: N-terminal GST; chain copies: 3; dsDNA, one strand shown
# Outline: as §1
# SPIC = target: T2, SPIC (Homo sapiens, UniProt Q8N5J4 1-248); conditions: protein: recombinant; tags: N-terminal GST; dsDNA, one strand shown
# T2 sequence: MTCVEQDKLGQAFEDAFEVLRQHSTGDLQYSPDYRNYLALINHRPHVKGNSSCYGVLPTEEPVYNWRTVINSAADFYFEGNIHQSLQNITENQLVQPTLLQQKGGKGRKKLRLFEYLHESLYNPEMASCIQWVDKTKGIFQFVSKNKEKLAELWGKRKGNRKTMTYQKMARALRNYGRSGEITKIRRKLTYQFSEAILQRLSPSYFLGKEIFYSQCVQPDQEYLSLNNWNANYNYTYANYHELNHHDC
# Outline: as §1
# ELF4 = ELF4 (Homo sapiens, UniProt Q99607 1-663); conditions: protein: recombinant; tags: N-terminal GST; dsDNA, one strand shown
# Outline: as §1
# ELK4 = target: T3, ELK4 (Homo sapiens, UniProt P28324-2 1-405); conditions: protein: recombinant; tags: N-terminal GST; dsDNA, one strand shown
# T3 sequence: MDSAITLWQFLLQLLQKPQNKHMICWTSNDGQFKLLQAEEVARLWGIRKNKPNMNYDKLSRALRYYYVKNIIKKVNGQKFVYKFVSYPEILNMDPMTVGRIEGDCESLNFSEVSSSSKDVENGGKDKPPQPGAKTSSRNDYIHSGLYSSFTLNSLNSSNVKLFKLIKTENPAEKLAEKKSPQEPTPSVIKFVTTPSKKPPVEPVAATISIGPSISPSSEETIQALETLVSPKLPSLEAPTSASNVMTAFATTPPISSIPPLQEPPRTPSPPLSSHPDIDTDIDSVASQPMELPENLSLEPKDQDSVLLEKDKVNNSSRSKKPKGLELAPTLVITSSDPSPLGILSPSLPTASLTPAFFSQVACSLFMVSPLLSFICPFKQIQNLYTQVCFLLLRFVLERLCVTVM
# Outline: as §1
# ETV2 = target: T4, ETV2 (Homo sapiens, UniProt O00321 1-342); conditions: protein: recombinant; tags: N-terminal GST; dsDNA, one strand shown
# T4 sequence: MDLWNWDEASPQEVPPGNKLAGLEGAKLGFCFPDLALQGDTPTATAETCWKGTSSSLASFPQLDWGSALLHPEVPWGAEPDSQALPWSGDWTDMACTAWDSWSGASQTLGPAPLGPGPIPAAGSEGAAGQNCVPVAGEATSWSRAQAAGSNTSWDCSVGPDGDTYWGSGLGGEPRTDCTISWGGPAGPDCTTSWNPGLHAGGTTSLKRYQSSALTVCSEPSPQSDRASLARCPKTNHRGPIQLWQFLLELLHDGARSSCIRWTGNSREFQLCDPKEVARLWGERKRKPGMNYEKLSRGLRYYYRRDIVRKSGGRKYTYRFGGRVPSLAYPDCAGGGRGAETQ
# Outline: as §1
# ELF3 = target: T5, ELF3 (Homo sapiens, UniProt P78545 1-371); conditions: protein: recombinant; tags: N-terminal GST; dsDNA, one strand shown
# T5 sequence: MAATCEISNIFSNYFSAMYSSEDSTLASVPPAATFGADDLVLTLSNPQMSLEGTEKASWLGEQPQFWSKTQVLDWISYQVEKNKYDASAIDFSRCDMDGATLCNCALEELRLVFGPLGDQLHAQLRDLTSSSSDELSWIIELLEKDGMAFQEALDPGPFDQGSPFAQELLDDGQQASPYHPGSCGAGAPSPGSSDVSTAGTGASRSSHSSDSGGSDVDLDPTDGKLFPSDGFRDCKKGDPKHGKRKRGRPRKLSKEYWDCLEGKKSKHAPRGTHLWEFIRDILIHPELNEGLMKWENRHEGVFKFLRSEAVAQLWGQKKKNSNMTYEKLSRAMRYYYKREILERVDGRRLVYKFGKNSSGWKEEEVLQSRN
# Outline: as §1
# CRX = CRX (Homo sapiens, UniProt O43186 1-299); conditions: protein: recombinant; tags: N-terminal GST; dsDNA, one strand shown
# Outline: as §1
# ETV1 = ETV1 (Homo sapiens, UniProt P50549 1-477); conditions: protein: recombinant; tags: N-terminal GST; dsDNA, one strand shown
# Outline: as §1
# ERF = target: T6, ERF (Homo sapiens, UniProt P50548 1-548); conditions: protein: recombinant; tags: N-terminal GST; dsDNA, one strand shown
# T6 sequence: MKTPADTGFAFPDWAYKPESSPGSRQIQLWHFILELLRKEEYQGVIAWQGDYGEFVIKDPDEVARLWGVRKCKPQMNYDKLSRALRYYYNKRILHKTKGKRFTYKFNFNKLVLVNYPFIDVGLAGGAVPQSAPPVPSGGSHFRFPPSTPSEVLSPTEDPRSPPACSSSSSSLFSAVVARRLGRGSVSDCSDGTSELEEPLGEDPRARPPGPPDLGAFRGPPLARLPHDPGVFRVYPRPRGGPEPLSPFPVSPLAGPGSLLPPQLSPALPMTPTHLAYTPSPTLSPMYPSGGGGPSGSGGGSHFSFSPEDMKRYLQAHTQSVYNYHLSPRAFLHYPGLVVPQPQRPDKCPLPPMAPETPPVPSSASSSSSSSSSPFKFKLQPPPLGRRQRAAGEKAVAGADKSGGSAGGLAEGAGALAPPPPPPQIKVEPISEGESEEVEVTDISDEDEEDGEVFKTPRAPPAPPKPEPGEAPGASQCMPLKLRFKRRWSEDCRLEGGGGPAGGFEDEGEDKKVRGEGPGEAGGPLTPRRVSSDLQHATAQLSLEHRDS
# Outline: as §1
# ETV3L = target: T7, ETV3L (Homo sapiens, UniProt Q6ZN32 1-361); conditions: protein: recombinant; tags: N-terminal GST; dsDNA, one strand shown
# T7 sequence: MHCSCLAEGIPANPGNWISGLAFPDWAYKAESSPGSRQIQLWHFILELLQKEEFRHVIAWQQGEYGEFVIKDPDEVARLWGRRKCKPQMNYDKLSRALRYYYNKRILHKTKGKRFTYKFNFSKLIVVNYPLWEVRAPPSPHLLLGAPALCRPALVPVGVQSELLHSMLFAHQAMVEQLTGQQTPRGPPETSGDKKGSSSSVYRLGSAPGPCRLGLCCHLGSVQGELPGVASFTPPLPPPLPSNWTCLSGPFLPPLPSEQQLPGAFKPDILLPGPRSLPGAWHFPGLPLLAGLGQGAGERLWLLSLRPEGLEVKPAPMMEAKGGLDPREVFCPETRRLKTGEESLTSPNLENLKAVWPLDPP
# Outline: as §1
# ETS2 = target: T8, ETS2 (Homo sapiens, UniProt P15036 1-469); conditions: protein: recombinant; tags: N-terminal GST; dsDNA, one strand shown
# T8 sequence: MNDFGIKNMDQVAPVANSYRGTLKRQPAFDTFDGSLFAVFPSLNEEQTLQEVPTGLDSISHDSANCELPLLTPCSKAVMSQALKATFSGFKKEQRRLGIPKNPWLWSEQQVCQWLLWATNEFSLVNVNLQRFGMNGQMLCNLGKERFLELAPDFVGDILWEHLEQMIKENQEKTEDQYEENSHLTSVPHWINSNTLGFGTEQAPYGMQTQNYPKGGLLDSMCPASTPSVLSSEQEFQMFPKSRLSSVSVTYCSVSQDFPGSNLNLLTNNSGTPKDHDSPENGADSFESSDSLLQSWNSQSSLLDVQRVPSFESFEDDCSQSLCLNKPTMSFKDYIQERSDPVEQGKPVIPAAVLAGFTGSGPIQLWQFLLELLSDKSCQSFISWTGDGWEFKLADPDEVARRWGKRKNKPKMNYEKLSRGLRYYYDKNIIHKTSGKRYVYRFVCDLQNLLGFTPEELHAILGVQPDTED
# Outline: as §1
# SPDEF = target: T9, SPDEF (Homo sapiens, UniProt O95238 1-335); conditions: protein: recombinant; tags: N-terminal GST; dsDNA, one strand shown
# T9 sequence: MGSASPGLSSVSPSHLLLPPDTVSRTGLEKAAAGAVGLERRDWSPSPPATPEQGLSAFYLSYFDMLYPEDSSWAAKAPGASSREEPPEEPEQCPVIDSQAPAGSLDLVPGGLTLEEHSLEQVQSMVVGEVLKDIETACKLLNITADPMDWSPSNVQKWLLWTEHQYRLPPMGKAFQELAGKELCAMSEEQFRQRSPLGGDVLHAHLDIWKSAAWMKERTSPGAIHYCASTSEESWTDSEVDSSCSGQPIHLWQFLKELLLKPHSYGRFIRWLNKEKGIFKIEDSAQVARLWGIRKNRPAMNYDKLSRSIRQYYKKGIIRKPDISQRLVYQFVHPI
# Outline: as §1
# ETV7 = target: T10, ETV7 (Homo sapiens, UniProt Q9Y603 1-341); conditions: protein: recombinant; tags: N-terminal GST; dsDNA, one strand shown
# T10 sequence: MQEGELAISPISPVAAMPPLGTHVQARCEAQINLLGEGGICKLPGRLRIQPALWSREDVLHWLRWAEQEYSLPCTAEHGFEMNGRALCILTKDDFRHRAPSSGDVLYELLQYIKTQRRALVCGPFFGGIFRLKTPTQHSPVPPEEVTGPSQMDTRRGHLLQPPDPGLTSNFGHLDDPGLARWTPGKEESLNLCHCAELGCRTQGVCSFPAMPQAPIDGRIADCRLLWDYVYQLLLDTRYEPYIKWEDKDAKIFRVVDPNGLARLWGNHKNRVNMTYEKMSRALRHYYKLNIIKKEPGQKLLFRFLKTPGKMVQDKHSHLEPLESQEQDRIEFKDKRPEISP
# Outline: as §1
# ELF5 = target: T11, ELF5 (Homo sapiens, UniProt Q9UKW6-2 1-255); conditions: protein: recombinant; tags: N-terminal GST; dsDNA, one strand shown
# T11 sequence: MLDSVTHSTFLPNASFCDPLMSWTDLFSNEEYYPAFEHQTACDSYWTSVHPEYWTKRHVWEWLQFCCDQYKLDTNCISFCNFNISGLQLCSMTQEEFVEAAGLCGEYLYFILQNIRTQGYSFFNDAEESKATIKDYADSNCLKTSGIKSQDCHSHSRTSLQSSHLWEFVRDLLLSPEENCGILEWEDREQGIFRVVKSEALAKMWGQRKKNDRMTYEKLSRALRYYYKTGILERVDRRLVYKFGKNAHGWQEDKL
# Outline: as §1
# ETV3 = target: T12, ETV3 (Homo sapiens, UniProt P41162-2 1-143); conditions: protein: recombinant; tags: N-terminal GST; dsDNA, one strand shown
# T12 sequence: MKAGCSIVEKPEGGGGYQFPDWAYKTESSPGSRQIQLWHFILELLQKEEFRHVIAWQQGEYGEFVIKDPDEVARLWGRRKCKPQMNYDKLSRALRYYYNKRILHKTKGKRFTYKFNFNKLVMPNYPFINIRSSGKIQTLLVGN
# Outline: as §1
# ETV6 = ETV6 (Homo sapiens, UniProt P41212 1-452); conditions: protein: recombinant; tags: N-terminal GST; dsDNA, one strand shown
# Outline: as §1
# Chain of ETV1 (P50549 whole entry): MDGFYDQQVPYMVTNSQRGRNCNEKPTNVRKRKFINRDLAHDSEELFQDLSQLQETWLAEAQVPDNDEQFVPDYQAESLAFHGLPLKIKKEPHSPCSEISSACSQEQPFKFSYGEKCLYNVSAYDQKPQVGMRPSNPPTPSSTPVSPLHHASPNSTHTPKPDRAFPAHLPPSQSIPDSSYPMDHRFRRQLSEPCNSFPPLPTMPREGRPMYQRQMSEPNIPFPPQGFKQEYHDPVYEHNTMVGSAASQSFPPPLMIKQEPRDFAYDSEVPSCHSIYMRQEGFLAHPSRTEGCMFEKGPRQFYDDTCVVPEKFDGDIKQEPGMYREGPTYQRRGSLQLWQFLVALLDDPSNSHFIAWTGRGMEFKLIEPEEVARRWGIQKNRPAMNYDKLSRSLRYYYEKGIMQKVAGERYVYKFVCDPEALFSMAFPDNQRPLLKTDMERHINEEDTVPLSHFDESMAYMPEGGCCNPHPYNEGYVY
# Chain of ETV5 (P41161 whole entry): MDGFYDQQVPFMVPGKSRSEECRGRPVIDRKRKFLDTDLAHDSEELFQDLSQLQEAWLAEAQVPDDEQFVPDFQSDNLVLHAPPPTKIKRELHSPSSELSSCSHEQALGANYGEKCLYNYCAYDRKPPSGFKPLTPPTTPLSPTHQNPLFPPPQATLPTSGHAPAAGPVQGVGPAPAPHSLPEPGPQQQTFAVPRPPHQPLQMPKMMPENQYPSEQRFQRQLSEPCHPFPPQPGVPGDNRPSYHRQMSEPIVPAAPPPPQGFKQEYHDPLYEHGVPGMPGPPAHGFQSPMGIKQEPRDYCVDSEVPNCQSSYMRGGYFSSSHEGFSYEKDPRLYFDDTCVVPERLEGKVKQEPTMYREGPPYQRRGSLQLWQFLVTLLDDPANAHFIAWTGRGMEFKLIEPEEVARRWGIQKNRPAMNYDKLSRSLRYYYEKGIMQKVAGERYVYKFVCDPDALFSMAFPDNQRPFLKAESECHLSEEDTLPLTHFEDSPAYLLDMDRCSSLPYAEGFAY
# Chain of ETV6 (P41212 whole entry): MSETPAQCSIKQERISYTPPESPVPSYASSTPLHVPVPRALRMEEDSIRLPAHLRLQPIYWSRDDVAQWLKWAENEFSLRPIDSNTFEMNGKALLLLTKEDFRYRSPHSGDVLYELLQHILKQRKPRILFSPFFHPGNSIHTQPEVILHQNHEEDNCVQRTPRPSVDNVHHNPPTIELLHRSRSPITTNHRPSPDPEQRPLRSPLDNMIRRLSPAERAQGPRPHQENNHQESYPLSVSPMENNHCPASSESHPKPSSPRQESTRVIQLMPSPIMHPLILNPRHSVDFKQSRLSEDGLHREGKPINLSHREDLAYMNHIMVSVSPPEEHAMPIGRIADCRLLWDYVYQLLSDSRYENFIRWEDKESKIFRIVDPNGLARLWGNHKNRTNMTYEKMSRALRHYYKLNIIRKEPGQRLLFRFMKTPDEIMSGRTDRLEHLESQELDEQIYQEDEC
# Chain of CRX (O43186 whole entry): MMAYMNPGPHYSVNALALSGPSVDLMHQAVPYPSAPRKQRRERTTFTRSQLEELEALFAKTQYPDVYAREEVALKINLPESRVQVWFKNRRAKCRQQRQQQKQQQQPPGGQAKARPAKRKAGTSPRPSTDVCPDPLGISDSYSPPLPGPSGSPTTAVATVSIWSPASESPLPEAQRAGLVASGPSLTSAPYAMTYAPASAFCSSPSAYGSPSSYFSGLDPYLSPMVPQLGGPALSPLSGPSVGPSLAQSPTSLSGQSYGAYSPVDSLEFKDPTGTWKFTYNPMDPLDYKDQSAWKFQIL
# Chain of HSF1 (Q00613 whole entry): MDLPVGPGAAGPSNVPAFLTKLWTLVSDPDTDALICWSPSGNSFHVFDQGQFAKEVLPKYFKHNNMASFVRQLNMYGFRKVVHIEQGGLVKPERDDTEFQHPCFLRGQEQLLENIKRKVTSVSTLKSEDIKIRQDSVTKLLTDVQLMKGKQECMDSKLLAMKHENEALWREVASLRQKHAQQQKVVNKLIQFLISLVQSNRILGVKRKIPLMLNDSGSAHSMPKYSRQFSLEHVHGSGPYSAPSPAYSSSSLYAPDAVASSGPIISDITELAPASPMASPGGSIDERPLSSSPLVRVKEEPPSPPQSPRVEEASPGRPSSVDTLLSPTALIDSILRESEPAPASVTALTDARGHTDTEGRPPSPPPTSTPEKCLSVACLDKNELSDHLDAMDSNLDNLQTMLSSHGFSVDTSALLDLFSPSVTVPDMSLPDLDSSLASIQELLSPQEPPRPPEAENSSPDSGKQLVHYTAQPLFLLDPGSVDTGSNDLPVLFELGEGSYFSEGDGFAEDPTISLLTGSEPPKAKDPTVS
# Chain of ELF4 (Q99607 whole entry): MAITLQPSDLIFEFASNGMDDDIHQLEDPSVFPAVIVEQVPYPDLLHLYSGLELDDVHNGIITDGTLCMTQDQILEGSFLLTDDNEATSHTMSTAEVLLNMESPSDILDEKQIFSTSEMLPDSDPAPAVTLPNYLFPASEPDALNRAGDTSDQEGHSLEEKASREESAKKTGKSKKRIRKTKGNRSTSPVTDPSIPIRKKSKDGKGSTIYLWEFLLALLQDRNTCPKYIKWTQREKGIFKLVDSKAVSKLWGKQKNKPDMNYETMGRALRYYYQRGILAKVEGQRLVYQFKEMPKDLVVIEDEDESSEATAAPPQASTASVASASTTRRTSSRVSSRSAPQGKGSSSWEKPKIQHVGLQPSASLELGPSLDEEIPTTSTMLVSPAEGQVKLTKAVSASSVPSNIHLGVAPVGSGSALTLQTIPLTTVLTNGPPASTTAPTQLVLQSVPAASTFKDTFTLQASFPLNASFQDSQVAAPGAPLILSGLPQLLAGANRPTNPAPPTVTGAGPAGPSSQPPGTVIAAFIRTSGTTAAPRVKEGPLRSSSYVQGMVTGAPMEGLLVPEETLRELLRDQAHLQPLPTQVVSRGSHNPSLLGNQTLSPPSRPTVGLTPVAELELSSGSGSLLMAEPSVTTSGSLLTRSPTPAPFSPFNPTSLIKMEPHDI
sequence,measurement,setting,value
ATACGA,binding signal,FEV,"1.16 fold enrichment (6-mer frequency, TF over GST control)"
same,binding signal,ETV5,"1.17 fold enrichment (6-mer frequency, TF over GST control)"
same,binding signal,HSF1,"1.22 fold enrichment (6-mer frequency, TF over GST control)"
same,binding signal,SPIC,"1.01 fold enrichment (6-mer frequency, TF over GST control)"
same,binding signal,ELF4,"1.21 fold enrichment (6-mer frequency, TF over GST control)"
same,binding signal,ELK4,"1.08 fold enrichment (6-mer frequency, TF over GST control)"
same,binding signal,ETV2,"1.05 fold enrichment (6-mer frequency, TF over GST control)"
same,binding signal,ELF3,"1.08 fold enrichment (6-mer frequency, TF over GST control)"
same,binding signal,CRX,"1.17 fold enrichment (6-mer frequency, TF over GST control)"
same,binding signal,ETV1,"1.19 fold enrichment (6-mer frequency, TF over GST control)"
same,binding signal,ERF,"1.17 fold enrichment (6-mer frequency, TF over GST control)"
same,binding signal,ETV3L,"1.1 fold enrichment (6-mer frequency, TF over GST control)"
same,binding signal,ETS2,"1.17 fold enrichment (6-mer frequency, TF over GST control)"
same,binding signal,SPDEF,"1.18 fold enrichment (6-mer frequency, TF over GST control)"
same,binding signal,ETV7,"1.11 fold enrichment (6-mer frequency, TF over GST control)"
same,binding signal,ELF5,"1.17 fold enrichment (6-mer frequency, TF over GST control)"
same,binding signal,ETV3,"1.11 fold enrichment (6-mer frequency, TF over GST control)"
same,binding signal,ETV6,"1.08 fold enrichment (6-mer frequency, TF over GST control)"

# Reference: publication PMC7862700, “An all-to-all approach to the identification of sequence-specific readers for epigenetic DNA modifications on cytosine”
